This note sets out measurements from paper PMC11006913.

Residue numbers refer to the chain shown, from its start.

Common to all, as to test: PBM; 200 nM protein, PBS
Settings in all cases: dsDNA, one strand shown

Assay [1] addresses HOXC10 (Homo sapiens, UniProt Q9NYD6 254-340).
Assay [2] addresses HOXD13 (Homo sapiens, UniProt P35453 263-343, T313R).
Assay [3] addresses HOXD13 (Homo sapiens, UniProt P35453 263-343).
Assay [4] addresses HOXC10 (Homo sapiens, UniProt Q9NYD6 254-340, K271E).
The target of assay [5] is HOXD13 (Homo sapiens, UniProt P35453 263-343, T313A).
HOXD13 (Homo sapiens, UniProt P35453 263-343, T313A), sequence (P35453 263-343 T313A): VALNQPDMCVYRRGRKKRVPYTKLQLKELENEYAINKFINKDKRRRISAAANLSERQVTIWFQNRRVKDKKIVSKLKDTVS
In assay [6] the target is T1, PAX4 (Homo sapiens, UniProt O43316 9-242, R200K).
T1 sequence: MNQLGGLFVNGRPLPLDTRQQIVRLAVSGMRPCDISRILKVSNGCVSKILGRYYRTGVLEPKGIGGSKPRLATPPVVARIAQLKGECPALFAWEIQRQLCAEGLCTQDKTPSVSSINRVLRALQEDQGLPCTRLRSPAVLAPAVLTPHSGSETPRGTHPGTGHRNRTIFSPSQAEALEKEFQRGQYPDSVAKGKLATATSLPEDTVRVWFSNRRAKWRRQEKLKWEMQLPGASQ

The target in assay [7] is T2, PAX4 (Homo sapiens, UniProt O43316 9-242).
T2 sequence: T1 sequence with K192R

Assay [8] concerns the target ALX1 (Homo sapiens, UniProt Q15699 118-204, L144V).
In assay [9] the target is T3, PAX4 (Homo sapiens, UniProt O43316 9-242, R200Q).
T3 sequence: T1 sequence with K192Q

Assay [10] has as its target ALX1 (Homo sapiens, UniProt Q15699 118-204, L144R).
Assay [11] concerns the target T4, PAX4 (Homo sapiens, UniProt O43316 9-242, F177V).
T4 sequence: T1 sequence with F169V, K192R

In assay [12] the target is T5, PAX4 (Homo sapiens, UniProt O43316 9-242, F177Y).
T5 sequence: T1 sequence with F169Y, K192R

Assay [13] addresses T6, PAX4 (Homo sapiens, UniProt O43316 9-242, R227W).
T6 sequence: T1 sequence with K192R, R219W

Assay [14] has as its target ALX1 (Homo sapiens, UniProt Q15699 118-204).
Assay [15] has as its target MSX2 (Homo sapiens, UniProt P35548 130-214, R199I).
Assay [16] concerns the target MSX2 (Homo sapiens, UniProt P35548 130-214).
Assay [17] has as its target MSX2 (Homo sapiens, UniProt P35548 130-214, F161Y).
The target in assay [18] is ALX4 (Homo sapiens, UniProt Q9H161 200-286, Q225E).
ALX4, sequence (Q9H161 200-286 Q225E): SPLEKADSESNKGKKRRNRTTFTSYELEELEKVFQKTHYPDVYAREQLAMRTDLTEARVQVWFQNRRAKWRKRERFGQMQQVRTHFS
For assay [19], the target named is HOXC9 (Homo sapiens, UniProt P31274 178-260, R222W).
HOXC9, sequence (P31274 178-260 R222W): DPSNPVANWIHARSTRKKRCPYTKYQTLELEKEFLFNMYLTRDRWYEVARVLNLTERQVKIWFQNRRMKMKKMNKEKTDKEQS
The target of assay [20] is PRRX1 (Homo sapiens, UniProt P54821 80-166, F113S).
PRRX1 (Homo sapiens, UniProt P54821 80-166, F113S), sequence (P54821 80-166 F113S): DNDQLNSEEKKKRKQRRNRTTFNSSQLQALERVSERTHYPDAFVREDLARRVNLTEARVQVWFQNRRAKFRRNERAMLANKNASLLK
Assay [21] deals with PRRX1 (Homo sapiens, UniProt P54821 80-166).
PRRX1 (Homo sapiens, UniProt P54821 80-166), sequence (P54821 80-166): as the sequence (P54821 80-166 F113S) above, with S34F counted along it
Assay [22] addresses ALX3 (Homo sapiens, UniProt O95076 139-225, N203Q).
For assay [23], the target named is ALX3 (Homo sapiens, UniProt O95076 139-225).
ALX3 (Homo sapiens, UniProt O95076 139-225), sequence (O95076 139-225): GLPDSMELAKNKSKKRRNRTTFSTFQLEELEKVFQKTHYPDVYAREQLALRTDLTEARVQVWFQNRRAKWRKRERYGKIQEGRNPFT
The target in assay [24] is ALX3 (Homo sapiens, UniProt O95076 139-225, L168Q).
ALX3 (Homo sapiens, UniProt O95076 139-225, L168Q), sequence (O95076 139-225 L168Q): as the sequence (O95076 139-225) above, with L30Q counted along it
Assay [25] has as its target ALX3 (Homo sapiens, UniProt O95076 139-225, L168V).
For assay [26], the target named is ALX3 (Homo sapiens, UniProt O95076 139-225, N203S).
ALX3 (Homo sapiens, UniProt O95076 139-225, N203S), sequence (O95076 139-225 N203S): as the sequence (O95076 139-225) above, with N65S counted along it

HOXC10 (Homo sapiens, UniProt Q9NYD6 254-340), sequence (Q9NYD6 254-340): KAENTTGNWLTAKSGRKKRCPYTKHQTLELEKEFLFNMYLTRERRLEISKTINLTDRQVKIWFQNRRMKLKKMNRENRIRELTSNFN
HOXC10 (Homo sapiens, UniProt Q9NYD6 254-340, K271E), sequence (Q9NYD6 254-340 K271E): as the sequence (Q9NYD6 254-340) above, with K18E counted along it
HOXD13 (Homo sapiens, UniProt P35453 263-343, T313R), sequence (P35453 263-343 T313R): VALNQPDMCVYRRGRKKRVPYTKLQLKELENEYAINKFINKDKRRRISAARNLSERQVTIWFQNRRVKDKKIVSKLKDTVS
HOXD13 (Homo sapiens, UniProt P35453 263-343), sequence (P35453 263-343): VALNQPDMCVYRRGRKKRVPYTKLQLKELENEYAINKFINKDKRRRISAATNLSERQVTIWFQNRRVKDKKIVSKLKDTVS
ALX1 (Homo sapiens, UniProt Q15699 118-204), sequence (Q15699 118-204): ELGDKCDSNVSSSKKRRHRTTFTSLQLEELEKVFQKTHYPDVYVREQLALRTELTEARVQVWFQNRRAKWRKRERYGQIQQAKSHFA
ALX1 (Homo sapiens, UniProt Q15699 118-204, L144R), sequence (Q15699 118-204 L144R): as the sequence (Q15699 118-204) above, with L27R counted along it
ALX1 (Homo sapiens, UniProt Q15699 118-204, L144V), sequence (Q15699 118-204 L144V): as the sequence (Q15699 118-204) above, with L27V counted along it
MSX2 (Homo sapiens, UniProt P35548 130-214), sequence (P35548 130-214): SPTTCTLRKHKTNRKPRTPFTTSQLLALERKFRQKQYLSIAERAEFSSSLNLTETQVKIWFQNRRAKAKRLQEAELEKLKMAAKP
MSX2 (Homo sapiens, UniProt P35548 130-214, R199I), sequence (P35548 130-214 R199I): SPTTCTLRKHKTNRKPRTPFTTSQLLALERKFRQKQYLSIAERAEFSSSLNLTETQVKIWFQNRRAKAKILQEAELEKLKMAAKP
ALX3 (Homo sapiens, UniProt O95076 139-225, L168V), sequence (O95076 139-225 L168V): as the sequence (O95076 139-225) above, with L30V counted along it
ALX3 (Homo sapiens, UniProt O95076 139-225, N203Q), sequence (O95076 139-225 N203Q): as the sequence (O95076 139-225) above, with N65Q counted along it
MSX2 (Homo sapiens, UniProt P35548 130-214, F161Y), sequence (P35548 130-214 F161Y): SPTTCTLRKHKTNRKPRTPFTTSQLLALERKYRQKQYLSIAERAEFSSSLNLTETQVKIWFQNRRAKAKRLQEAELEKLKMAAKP

For CCCCGGGC, the binding signal was 9.93 upbm affinity estimate (log intensity, higher = more binding, comparable within an allelic series) in assay [1]; 9.37 upbm affinity estimate (log intensity, higher = more binding, comparable within an allelic series) in [2]; 9.35 upbm affinity estimate (log intensity, higher = more binding, comparable within an allelic series) in [3]; 9.89 upbm affinity estimate (log intensity, higher = more binding, comparable within an allelic series) in [4]; 9.35 upbm affinity estimate (log intensity, higher = more binding, comparable within an allelic series) in [5].
For the sequence TTACACAA, the binding signal in assay [1] was 10.5 upbm affinity estimate (log intensity, higher = more binding, comparable within an allelic series).
Turning to GGAGGCCC, the binding signal is 10 upbm affinity estimate (log intensity, higher = more binding, comparable within an allelic series) in assay [1]; 9.34 upbm affinity estimate (log intensity, higher = more binding, comparable within an allelic series) in assay [2]; 9.46 upbm affinity estimate (log intensity, higher = more binding, comparable within an allelic series) in [3]; 9.99 upbm affinity estimate (log intensity, higher = more binding, comparable within an allelic series) in assay [4]; 9.59 upbm affinity estimate (log intensity, higher = more binding, comparable within an allelic series) in assay [5].
For TATGTGCA, in assay [1], the binding signal was 10.7 upbm affinity estimate (log intensity, higher = more binding, comparable within an allelic series).
In the case of ACCCGAGC, the binding signal in assay [1] is 10.1 upbm affinity estimate (log intensity, higher = more binding, comparable within an allelic series); in [6], 9.37 upbm affinity estimate (log intensity, higher = more binding, comparable within an allelic series); in [7], 9.24 upbm affinity estimate (log intensity, higher = more binding, comparable within an allelic series); in assay [8] it was 6.62 upbm affinity estimate (log intensity, higher = more binding, comparable within an allelic series); in [9], 9.32 upbm affinity estimate (log intensity, higher = more binding, comparable within an allelic series); in assay [10], 6.43 upbm affinity estimate (log intensity, higher = more binding, comparable within an allelic series). The binding signal in assay [11] was 9.28 upbm affinity estimate (log intensity, higher = more binding, comparable within an allelic series); in assay [4], 10 upbm affinity estimate (log intensity, higher = more binding, comparable within an allelic series); in [12] it was 9.29 upbm affinity estimate (log intensity, higher = more binding, comparable within an allelic series); in assay [13], 9.37 upbm affinity estimate (log intensity, higher = more binding, comparable within an allelic series); in [14], 6.4 upbm affinity estimate (log intensity, higher = more binding, comparable within an allelic series).
For AGTCGGCG, the binding signal in assay [1] was 10.1 upbm affinity estimate (log intensity, higher = more binding, comparable within an allelic series); in [15] it was 9.6 upbm affinity estimate (log intensity, higher = more binding, comparable within an allelic series); in [4] it was 10.1 upbm affinity estimate (log intensity, higher = more binding, comparable within an allelic series); in [16] it was 9.58 upbm affinity estimate (log intensity, higher = more binding, comparable within an allelic series); in assay [17], 9.6 upbm affinity estimate (log intensity, higher = more binding, comparable within an allelic series).
On to CCAATAAA, for which the binding signal in assay [1] was 12.1 upbm affinity estimate (log intensity, higher = more binding, comparable within an allelic series); in [18] it was 11.4 upbm affinity estimate (log intensity, higher = more binding, comparable within an allelic series); in assay [2], 11.1 upbm affinity estimate (log intensity, higher = more binding, comparable within an allelic series); in assay [3] it was 12.4 upbm affinity estimate (log intensity, higher = more binding, comparable within an allelic series); in [4], 11.3 upbm affinity estimate (log intensity, higher = more binding, comparable within an allelic series); in assay [5], 12.2 upbm affinity estimate (log intensity, higher = more binding, comparable within an allelic series). In addition, the binding signal in [19] is 11.1 upbm affinity estimate (log intensity, higher = more binding, comparable within an allelic series).
As to CTTTATGA, the binding signal in assay [1] was 12.2 upbm affinity estimate (log intensity, higher = more binding, comparable within an allelic series); in assay [20] it was 10 upbm affinity estimate (log intensity, higher = more binding, comparable within an allelic series); in assay [2] it was 10.5 upbm affinity estimate (log intensity, higher = more binding, comparable within an allelic series); in [3], 11.8 upbm affinity estimate (log intensity, higher = more binding, comparable within an allelic series); in [4], 11.6 upbm affinity estimate (log intensity, higher = more binding, comparable within an allelic series); in assay [5], 11.5 upbm affinity estimate (log intensity, higher = more binding, comparable within an allelic series). The binding signal in assay [21] is 11.2 upbm affinity estimate (log intensity, higher = more binding, comparable within an allelic series).
As to ATTTATAG, the binding signal is 12.2 upbm affinity estimate (log intensity, higher = more binding, comparable within an allelic series) in assay [1]; 8.9 upbm affinity estimate (log intensity, higher = more binding, comparable within an allelic series) in assay [8]; 11.1 upbm affinity estimate (log intensity, higher = more binding, comparable within an allelic series) in [2]; 9.04 upbm affinity estimate (log intensity, higher = more binding, comparable within an allelic series) in assay [10]; 12.1 upbm affinity estimate (log intensity, higher = more binding, comparable within an allelic series) in [3]; 11.4 upbm affinity estimate (log intensity, higher = more binding, comparable within an allelic series) in assay [4]. Also, the binding signal in assay [5] was 11.9 upbm affinity estimate (log intensity, higher = more binding, comparable within an allelic series); in assay [14], 9.11 upbm affinity estimate (log intensity, higher = more binding, comparable within an allelic series).
Turning to AGCTGGCG, the binding signal in assay [1] is 9.96 upbm affinity estimate (log intensity, higher = more binding, comparable within an allelic series); in [22], 7.77 upbm affinity estimate (log intensity, higher = more binding, comparable within an allelic series); in assay [4] it was 9.94 upbm affinity estimate (log intensity, higher = more binding, comparable within an allelic series); in assay [23], 7.78 upbm affinity estimate (log intensity, higher = more binding, comparable within an allelic series); in [24], 7.68 upbm affinity estimate (log intensity, higher = more binding, comparable within an allelic series); in assay [25], 7.73 upbm affinity estimate (log intensity, higher = more binding, comparable within an allelic series). Also, in assay [26], the binding signal is 7.86 upbm affinity estimate (log intensity, higher = more binding, comparable within an allelic series).
